# Reference: PubChem BioAssay AID504329 (Southern Research Specialized Biocontainment Screening …, 2011)
# “And” between values parts separate entries of the source, which are not always exact repeats. Equal values may be shown once. The whole screen tested about 340,000 compounds, of which about 1,000 (0.29%) were called active. No stated cut-off is given here; in the data, inconclusive means inhibition above about 27% without an active follow-up result; inactive means below that. Only a sample is shown. Measured potencies and affinities stand elsewhere.
# Experiment: H1N1 influenza NS1A inhibitors, functional cell based assay (AID 504329)
# Settings: percent inhibition, at 12.5 µM, hits give high values
row,Structure (SMILES),inhibition
1,O=C(c1cccc(C(F)(F)F)c1)C1CCCN(C(=O)c2cc(C3CC3)[nH]n2)C1 (centres undefined),-9.76% (inactive)
2,CS(=O)(=O)Nc1ccc(C(=O)Nc2ccccc2C(=O)NCc2ccco2)cc1,-1.06% (inactive)
3,Nc1nnc(CC(=O)N/N=C/c2ccc([N+](=O)[O-])cc2)s1,-6.47% (inactive)
4,O=C(Cn1cncn1)N/N=C/c1ccccc1Cl,-0.24% (inactive)
5,O=C(Cn1cncn1)N/N=C/c1cccc2ccccc12,-2.86% (inactive)
6,O=C(CSc1ccccn1)N/N=C/c1cc([N+](=O)[O-])ccc1O,21.2% (inactive)
7,Nc1nnc(CC(=O)N/N=C/c2cc([N+](=O)[O-])cc(Br)c2O)s1,7.8% (inactive)
8,Cc1cc(C(=O)N/N=C/c2ccc([N+](=O)[O-])cc2)c2ccccc2n1,8.83% (inactive)
9,O=C(CCC(=O)Nc1ccc(Br)cc1)N/N=C/c1cc([N+](=O)[O-])ccc1O,-1.12% (inactive)
10,O=C(N/N=C/c1cc([N+](=O)[O-])ccc1O)c1cc(-c2ccccc2)nc2ccccc12,15.9% (inactive)
11,CC(OC(=O)C12CC3CC(CC(O)(C3)C1)C2)C(N)=O (centres undefined),-5.93% (inactive)
12,Cc1cc(C)n(-c2ccc(C(=O)Nc3ccc(N4CCOCC4)cc3)cc2)n1,-0.85% (inactive)
13,CC(Oc1ccc(Cl)cc1Cl)c1nc(-c2ccc(NC(=O)c3ccncc3)cc2)no1 (centres undefined),6.94% (inactive)
14,CCOC(=O)N1CCN(S(=O)(=O)c2ccc(C)c(C)c2C)CC1,-2.44% (inactive)
15,C=C[C@@H]1CN2CCC1C[C@@H]2[C@@H](O)c1ccnc2ccc(OC)cc12 (some centres undefined),-0.14% (inactive) and 2.49% (inactive)
16,CCCCOc1ccc(CCC(=O)N/N=C/c2ccco2)cc1,-16.9% (inactive)
17,O=c1c(-c2ccnn2-c2ccc(F)cc2)cnc2n1CCS2,11.8% (inactive)
18,O=C(Nc1c2c(nn1-c1ccc(Cl)cc1)CS(=O)(=O)C2)C1CC1,-8.81% (inactive)
19,O=C(CSc1nnc(-c2ccc(Cl)cc2)n1-c1ccc(Cl)cc1)N/N=C/c1ccco1,-4.44% (inactive)
20,O=C1NCCCC1C(=O)N/N=C/c1ccccc1[N+](=O)[O-] (centres undefined),4.74% (inactive)
21,O=C(N/N=C/c1cc(Br)ccc1O)c1cccc(N2CCCC2=O)c1,-7.38% (inactive)
22,O=C1NCCCC1C(=O)N/N=C/c1ccccc1O (centres undefined),1.62% (inactive)

row,Structure (SMILES),inhibition
1,COc1ccc(N2CC(C(=O)N/N=C/c3ccc([N+](=O)[O-])cc3)CC2=O)cc1 (centres undefined),3.03% (inactive)
2,COc1ccc(N2CC(C(=O)Nc3ccc([N+](=O)[O-])cc3Br)CC2=O)cc1 (centres undefined),-1% (inactive)
3,O=C(N/N=C/c1ccc([N+](=O)[O-])cc1)c1cccc(N2CCCC2=O)c1,-4.45% (inactive)
4,COc1ccc(Cl)cc1C(=O)NC1=NCCS1,3.24% (inactive)
5,N#Cc1ccc(Oc2ncccn2)cc1,-1.76% (inactive)
6,CC(=O)Nc1ccc(S(=O)(=O)N(C)CC(=O)OCC(=O)c2cc(C)n(-c3ccc4c(c3)OCO4)c2C)cc1,4.97% (inactive)
7,COc1cc(/C=C2\SC(=O)N(Cc3ccc(F)cc3)C2=O)cc([N+](=O)[O-])c1O,26.1% (inactive)
8,COc1cc(/C=C2\SC(=O)N(c3ccc(Cl)cc3)C2=O)cc([N+](=O)[O-])c1O,-5.87% (inactive)
9,CCN(CC)c1ccc(NC(=O)c2ccc3c(c2)OCO3)cc1,21.3% (inactive)
10,CCN(CC)c1ccc(C(=O)Nc2cccc(F)c2)cc1,0.06% (inactive)
11,Cc1cc(C(=O)OCC(=O)Nc2ccccc2C)c(C)o1,-4.72% (inactive)
12,Cc1c(N=c2scc(-c3ccccc3)n2C)c(=O)n(-c2ccccc2)n1C,-5.38% (inactive)
13,Cc1c(N=C2C(=O)Nc3ccccc32)c(=O)n(-c2ccccc2)n1C,11% (inactive)
14,Cc1ccc(N2C(=O)CN(Cc3ccccc3)C2=S)cc1C,-6.48% (inactive)
15,O=[N+]([O-])c1cc(/C=N\Nc2ccccn2)ccc1Cl,-4.08% (inactive)
16,O=C(N/N=C/c1ccc(O)c([N+](=O)[O-])c1)c1ccncc1,13.6% (inactive)
17,COc1ccc(CC(=O)Nc2cc(S(=O)(=O)N3CCOCC3)ccc2N2CCCC2)cc1OC,2.03% (inactive)
18,NC(=O)c1ccc(-c2c(-c3ccccc3)sc3ccccc23)cc1,-3.51% (inactive)
19,CCOC(=O)N1CCC(NC(=O)CCc2c(C)nc3c(c(C)nn3C(C)(C)C)c2C)CC1,0.25% (inactive)
20,CNC(=S)NNc1nc(-c2ccccc2)c2cc(Cl)ccc2n1,8.4% (inactive)
21,COc1ccc(/C=N/Nc2ncnc(Cl)c2N)cc1OC,-17% (inactive)
22,COc1ccccc1/C=N/Nc1nccnc1Cl,4.08% (inactive)

row,Structure (SMILES),inhibition
1,Nc1c(Cl)ncnc1N/N=C/c1ccc(O)cc1,-15.8% (inactive)
2,Nc1c(Cl)ncnc1N/N=C/c1ccnc2ccccc12,-0.57% (inactive)
3,Nc1c(Cl)ncnc1N/N=C/c1cccc(O)c1,17.6% (inactive)
4,COc1ccc(/C=N/Nc2nccnc2Cl)c(OC)c1,-10.3% (inactive)
5,Cc1cccc(NC(=S)NCc2ccc(F)cc2)c1C,-12.3% (inactive)
6,CN1CCN(c2ccc(CNC(=O)c3cc4ccccc4o3)cc2)CC1,-11.5% (inactive)
7,CCOC(=O)N1CCN(S(=O)(=O)c2ccc(C(=O)Nc3sc4c(c3C(N)=O)CC(C)(C)NC4(C)C)cc2)CC1,-1.86% (inactive)
8,O=C1NC(=Nc2ccccc2Br)SC1(CO)CO,-3.43% (inactive)
9,COc1cccc(CNc2ccc(S(=O)(=O)Nc3nccs3)cc2)c1O,-5.98% (inactive)
10,CC(=O)NC(CC(=O)O)c1ccccc1 (centres undefined),-5.66% (inactive)
11,O=C(c1cc(-c2ccc(Cl)cc2)nc2ccccc12)N1CCOCC1,-19.9% (inactive)
12,COc1ccc(OC)c(C2=NS(=O)(=O)N(C)C(C(=O)NCc3ccco3)=C2)c1,-7.9% (inactive)
13,COc1ccc(CN2CCN(c3ccccn3)CC2)cc1OCc1ccccc1,7.77% (inactive)
14,O=C(c1cccc2ccccc12)N1CCN(c2ccc([N+](=O)[O-])c(NCc3ccco3)c2)CC1,7.93% (inactive)
15,CCSc1nnc(NC(=O)c2ccccc2)s1,-12.7% (inactive)
16,Cc1ccc(S(=O)(=O)CCc2nnc(NC(=O)c3cnccn3)s2)cc1,-1.91% (inactive)
17,CCc1nnc(NC(=O)c2cnccn2)s1,-0.42% (inactive)
18,CC(=O)Nc1nnc(CCS(=O)(=O)c2ccc(C)cc2)s1,-6.45% (inactive)
19,CCc1nnc(NC(=O)c2cccc(C(=O)Nc3nnc(CC)s3)n2)s1,-2.25% (inactive)
20,CCSc1nnc(NC(=O)c2cccnc2Cl)s1,-1.92% (inactive)
